An excerpt weighted towards active compounds, which were near 28% of everything screened.
CYP2C9 act: increases human cytochrome P450 2C9 activity; activation factor at 5 µM; recombinant CYP2C9, luciferin-H conversion, luminescence; stronger effect = higher value; factor 1 = untreated enzyme, 0 = blocked; 96,000 tested, 1.4% active;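 active = activation factor of 2 or more for CYP2C9 at a 5 µM dose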
Target sequence (P11712 whole entry, looked up): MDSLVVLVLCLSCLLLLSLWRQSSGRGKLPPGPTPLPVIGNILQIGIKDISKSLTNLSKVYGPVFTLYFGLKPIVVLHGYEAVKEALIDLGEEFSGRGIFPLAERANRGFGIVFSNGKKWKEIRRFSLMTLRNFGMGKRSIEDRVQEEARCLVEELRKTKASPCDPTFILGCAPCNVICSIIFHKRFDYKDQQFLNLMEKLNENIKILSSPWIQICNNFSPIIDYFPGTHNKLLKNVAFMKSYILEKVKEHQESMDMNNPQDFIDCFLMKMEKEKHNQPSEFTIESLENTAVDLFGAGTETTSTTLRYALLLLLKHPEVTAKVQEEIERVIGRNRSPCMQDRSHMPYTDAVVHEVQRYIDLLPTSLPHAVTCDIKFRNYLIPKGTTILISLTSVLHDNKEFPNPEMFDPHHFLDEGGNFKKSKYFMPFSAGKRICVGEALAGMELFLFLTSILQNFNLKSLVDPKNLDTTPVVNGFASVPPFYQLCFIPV
CYP2C19 inh: inhibitors of human CYP2C19; CYP2C19 Supersomes, luciferin-H EGE luminescence, 30 min; AID 778; 96,000 tested, 21% active; inhibition, % at 5 µM;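 active = CYP2C19 inhibition above a set limit at 5 µM in the primary screen, cut at about 50% in these data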
CYP2C9 inh: human CYP2C9 inhibition; P11712; CYP2C9 Supersomes, luciferin-H conversion, luminescence; inhibition, % at 5 µM; 96,000 tested, 20% active; AID 777;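 active = blocking of liver enzyme CYP2C9 beyond about 50% at 5 µM, limit read from the data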
Pyk2 oligo antag: antagonists of human Pyk2 oligomerization; Q293 cells, Pyk2 FERM NanoBiT luminescence; stronger effect = lower value; 99,000 tested, 0.83% active; Q14289; z-score (the deposit names both 25 µM and 10 µM);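 active = Z-score of -3 or lower, scaled per plate to the spread of control and sample wells; inactive = z-score above -3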;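 note: negative z-score means lost luminescence so less FERM oligomerization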
CYP2C19 activ: activators of human cytochrome P450 2C19; P33261; recombinant CYP2C19, luciferin-H EGE luminescence; stronger effect = higher value; 0 = fully inhibited enzyme, 1 = untreated enzyme; activation factor at 5 µM; 96,000 tested, under 10 active; AID 1025;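 active = activation factor of at least 2 at 5 µM in the primary screen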
Of the large screens only hits and unclear results are named; the others gave an inactive call.

CCOC(=O)c1sc2nc(N3CCOCC3)c3c(c2c1N)CCN(Cc1ccccc1)C3	none
c1ccc(-c2nc(NCc3cccnc3)c3oc4ccccc4c3n2)cc1	CYP2C9 inh 57.7
COc1ccc(-c2nnc(SCC(=O)c3cc(C)n(Cc4cccs4)c3C)o2)cc1	CYP2C19 inh 80, CYP2C9 inh 78
CC(C)NC(=O)Cn1nc(C(F)(F)F)c2c1CCC2	none (no result: CYP2C9 act, CYP2C19 inh, CYP2C9 inh, CYP2C19 activ)
O=[N+]([O-])c1c(C(Cl)Cl)nn(-c2ccccc2)c1N1CCCC1	CYP2C19 inh 56.2
CCN(CC)S(=O)(=O)c1ccc(OCC(=O)NCc2ccccc2)cc1	CYP2C9 inh 67.1
CC1=C(C)CS(=O)N(S(=O)(=O)c2ccccc2)C1 (stereo unspecified)	none
Cc1cc(N2CCN(c3cccc(C)c3C)CC2)nc(-c2ccccc2)n1	none (no result: CYP2C9 act, CYP2C19 inh, CYP2C9 inh, CYP2C19 activ)
C=CCNC(=O)c1ccc(N(C)S(=O)(=O)c2ccc(OC)cc2)cc1	CYP2C19 inh 73, CYP2C9 inh 86
O=C(NC1CCCCC1)C1CC=CCC1C(=O)OCC(Cl)=C(Cl)Cl (stereo unspecified)	none
COc1cc(/C=C2\SC(c3ccc(C)cc3)=NC2=O)cc(OC)c1OC	CYP2C9 inh 62.9
CC1(C)Cc2c(sc(/N=C/N3CCCC3)c2C#N)C(C)(C)N1	none (no result: CYP2C9 act, CYP2C19 inh, CYP2C9 inh, CYP2C19 activ)
Cc1cc(C)nc(-n2nc(C)c(Br)c2Nc2ccc(Br)cc2)n1	CYP2C19 inh 70
COC(=O)CSc1nc2nc(C)c(Br)cc2[nH]1	none
O=C(NCN1C(=O)C2C3C=CC(C3)C2C1=O)Nc1nccs1 (stereo unspecified)	none (no result: CYP2C9 act, CYP2C19 inh, CYP2C9 inh, CYP2C19 activ)
C=C(C)CSc1nc(N)c(C#N)c(-c2ccc(C)cc2)c1C#N	CYP2C9 inh 50
Cc1cc(Cl)ccc1OCCCC(=O)N1CCN(C)CC1	CYP2C9 act 2.1, CYP2C19 inh 50.9
COc1ccc(OC)c(C(=O)COC(=O)c2ccccc2O)c1	none
CCN1CCN(C(c2ccc(OC)cc2)C(O)C(=O)c2c[nH]c3ccccc23)CC1 (stereo unspecified)	none
CCCNC(=O)NC(=O)CSc1nnc(-c2ccncc2)n1CC	CYP2C19 inh 95
CNc1nc(N2CCc3ccccc32)ncc1F	CYP2C19 inh 82
COc1ccc(N2CCN(C(=O)CN(Cc3ccc(Cl)cc3)S(C)(=O)=O)CC2)cc1	none
CC12CCC(C(=O)Nc3cccc4ccccc34)(C1Br)C2(C)C (stereo unspecified)	none
CCN(CC)S(=O)(=O)c1ccc(-c2ccc(S(=O)(=O)N(CC)CC)cc2)cc1	none
COc1ccc(C2=NOC(C(=O)NCc3ccccc3)C2)cc1 (stereo unspecified)	none
COc1cccc(N2CCCn3c2nc2c3c(=O)n(CCN3CCOCC3)c(=O)n2C)c1	none (no result: Pyk2 oligo antag)
CCCCNC1C(CC)C(CCC)C(C#N)(C#N)C1(C#N)C#N (stereo unspecified)	none
CCCCC(=O)NCCc1cc2c(OC)ccc(OC)c2[nH]c1=O	CYP2C9 act 2.3
CC(C)OC(=O)CSc1nnc(-c2cnccn2)n1Cc1ccco1	none
Cc1cc(NC(=O)Cn2nc(C(F)(F)F)c3c2CCC3)no1	none
COC(=O)C(O)(CC(=O)Nc1cccc(SC)c1)C(F)(F)F (stereo unspecified)	none
CC(=O)c1ccc2c3c(cccc13)CC2	CYP2C9 act 3.6
COc1cccc(OC)c1C(=O)Nc1ccc2c3c(cccc13)CC2	none (no result: CYP2C9 act, CYP2C19 inh, CYP2C9 inh, CYP2C19 activ)
Nc1nc(SCc2ccccc2)ns1	none
Cc1nn(-c2cc(N3CCCCC3)ccc2N)c(=O)c2ccccc12	none (no result: CYP2C9 act, CYP2C19 inh, CYP2C9 inh, CYP2C19 activ)
CC(C)CCNC(=O)COc1ccc2c(c1)C(=O)CC(C)(C)O2	CYP2C19 inh 74, CYP2C9 inh 80
O=C(Nc1ccccc1-c1ccccc1)c1ccc(NC(=O)c2ccco2)cc1	CYP2C19 inh 53.0
CC(C)(C)n1ncc2c(=O)n(Cc3c(F)cccc3Cl)cnc21	CYP2C19 inh 87
CN1CCN(C(=O)c2ccc(Cl)c(S(=O)(=O)N3CCCCC3)c2)CC1	none
N#C/C(=C/c1ccc(N2CCCCC2)o1)c1cccc(F)c1	none
O=C(N1CCN(c2ccccc2)CC1)C12CC3CC(CC(C3)C1)C2	CYP2C19 inh 80.7, CYP2C9 inh 66.6
CC1(C)CC(=O)C2=C(C1)OC(N)=C(C#N)C2Cc1ccccc1 (stereo unspecified)	CYP2C19 inh 98, CYP2C9 inh 79
CC(C)(C)n1nnnc1C(c1cccc(C#N)c1)N1CCC(Cc2ccccc2)CC1 (stereo unspecified)	CYP2C19 inh 65.8, CYP2C9 inh 83.3

Screens: PubChem BioAssay, Sanford-Burnham Center for Chemical Genomics
